Laboratory results reported in PubChem BioAssay (Tox21).
Values joined by “and” are separate entries in the source; they are usually repeats but may differ in a detail not shown here. Identical values can stand only once. Results filed as inconclusive are left out. A call without a number means that no potency is given here. The source holds several records for some structures; these can differ, active in one and inactive in another. Active and inactive are the calls of the source. Unless noted, calls follow the shape of the dose curve; as a rule, active = well fitted curve in the direction sought with a large enough effect in the repeat runs; inconclusive = weak or mixed curves; inactive = no such curve, though single readings can be large; an effect the other way counts as inactive or inconclusive.

Columns and labels:
[1] = qHTS assay to identify small molecule agonists of the estrogen receptor alpha (ER-alpha) signaling pathway in the presence of an antagonist - cell viability counter screen (AID 1259386);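 also: cells exposed to compounds for 22 h at 37 °C before the viability read; nearly all actives have a fitted effect of over 30% in size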; also: potency is read from the fitted curve at half-maximal effect
Summary of the method: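 The test measures whether compounds kill ER-alpha reporter cells (VM7Luc4E2) under antagonist co-treatment (ICI-182,780, 10.0nM). Fluorescence from CellTiter-Fluor is read after a 22hr exposure.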

[2] = molecular target: Progesterone receptor (Homo sapiens) (UniProt P06401); assay: qHTS assay to identify small molecule agonists of the progesterone receptor (PR) signaling pathway (AID 1346784; calls by dose curve; also: nearly all actives have a fitted effect of over 30% in size)
Summary of the method: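 PR-UAS-bla HEK 293T cells carrying a UAS-driven beta-lactamase reporter were seeded in medium with 2% charcoal-stripped FBS, preincubated 6 hr at 37C, then exposed to compounds in DMSO for 16 hr; agonism was read by LiveBLAzer B/G FRET fluorescence.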

[3] = molecular target: Progesterone receptor (Homo sapiens) (UniProt P06401); assay: qHTS assay to identify small molecule antagonists of the progesterone receptor (PR) signaling pathway (AID 1346795; active = well fitted inhibition curve with a large enough effect in the signal ratio in the repeat runs, not every such curve was filed as active; the % refers to the signal ratio; also: potency is read from the fitted curve at half-maximal effect)
Summary of the method: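 PR-UAS-bla HEK293T cells carrying a UAS-driven beta-lactamase reporter were plated in medium with 2% charcoal-stripped FBS and rested 6 hr at 37C. Compounds were added with 1 nM R5020 (final) for 16 hr, then FRET substrate loaded 2 hr at room temperature.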

[4] = qHTS assay to identify small molecule antagonists of the progesterone receptor (PR) signaling pathway - cell viability counter screen (AID 1346798); also: nearly all actives have a fitted effect of over 50% in size; also: potency is read from the fitted curve at half-maximal effect
Summary of the method: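 PR-UAS-bla HEK293T cells in medium with 2% charcoal-stripped FBS were treated with compounds plus R5020 for 16 hr at 37C. Cell viability was then read by CellTiter-Glo luminescence after 30 min at room temperature in the same wells.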

[5] = qHTS assay to identify small molecule agonists of the progesterone receptor (PR) signaling pathway - cell viability counter screen (AID 1346799; calls by dose curve; also: nearly all actives have a fitted effect of over 45% in size; also: potency is read from the fitted curve at half-maximal effect)
Summary of the method: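 PR-UAS-bla HEK293T cells, 3,000 per well in medium with 2% charcoal-stripped FBS, were preincubated 6 hr at 37C, then exposed to compounds for 16 hr; viability was read as CellTiter-Glo luminescence after 30 min at room temperature.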

[6] = qHTS assay to identify small molecule antagonists of the TGF-beta/Smad signaling pathway - cell viability counter screen (AID 1346824); also: nearly all actives have a fitted effect of over 50% in size; also: potency is read from the fitted curve at half-maximal effect
Summary of the method: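 SBE-bla HEK 293T cells were plated overnight at 37 C, then given compounds in DMSO plus TGF-beta1 (added as 0.25 ng/mL solution) for 5 hr. After the bla read, CellTiter-Glo was added to the same wells and luminescence read after 30 min at room temperature.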

[7] = qHTS assay to identify small molecule agonists of the TGF-beta/Smad signaling pathway - cell viability counter screen (AID 1346829); also: nearly all actives have a fitted effect of over 45% in size; also: potency is read from the fitted curve at half-maximal effect
Summary of the method: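 CellTiter-Glo luminescence readout; SBE-bla HEK 293T cells, overnight plating, compound 5 hr at 37 C/5% CO2, then bla substrate 2 hr RT, then CellTiter-Glo 30 min RT.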

[8] = molecular target: Thyrotropin-releasing hormone receptor (Homo sapiens) (UniProt P34981); assay: qHTS assay to identify small molecule antagonists of the thyrotropin-releasing hormone receptor (TRHR) signaling pathway (AID 1346877; active = well fitted inhibition curve with a large enough effect in the repeat runs, not every such curve was filed as active; also: potency is read from the fitted curve at half-maximal effect)
Summary of the method: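 Overnight-plated (18 h, 37 °C) HEK293 cells expressing TRHR were dye-loaded 2 h, treated with compound, then stimulated with TRH at 1 nM final. Fluorescence intensity was captured every second for 3 min.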

[9] = molecular target: Thyrotropin-releasing hormone receptor (Homo sapiens) (UniProt P34981); assay: qHTS assay to identify small molecule agonists of the thyrotropin-releasing hormone receptor (TRHR) signaling pathway (AID 1346891; calls by dose curve; also: potency is read from the fitted curve at half-maximal effect; as to activation: series mostly up to about 58 µM)
Summary of the method: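 TRHR-expressing HEK293 cells were plated 18 h at 37 °C/5% CO2, loaded with calcium dye 2 h at 37 °C, then given compound in DMSO; fluorescence was read kinetically for 3 min at 1 s intervals.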

[10] = qHTS assay to identify small molecule agonists of the TGF-beta/Smad signaling pathway (AID 1346859; active = well fitted activation curve with a large enough effect in the signal ratio in the repeat runs, not every such curve was filed as active; the % refers to the signal ratio; also: series mostly up to about 77 µM)
Summary of the method: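 HEK 293T cells stably carrying a beta-lactamase reporter driven by the Smad binding element were seeded overnight, exposed to DMSO-dissolved compounds for 5 hr at 37 C, 5% CO2, then loaded with FRET substrate for 2 hr at room temperature.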

Thyrotropin-releasing hormone receptor (Homo sapiens), sequence (P34981 whole entry, looked up): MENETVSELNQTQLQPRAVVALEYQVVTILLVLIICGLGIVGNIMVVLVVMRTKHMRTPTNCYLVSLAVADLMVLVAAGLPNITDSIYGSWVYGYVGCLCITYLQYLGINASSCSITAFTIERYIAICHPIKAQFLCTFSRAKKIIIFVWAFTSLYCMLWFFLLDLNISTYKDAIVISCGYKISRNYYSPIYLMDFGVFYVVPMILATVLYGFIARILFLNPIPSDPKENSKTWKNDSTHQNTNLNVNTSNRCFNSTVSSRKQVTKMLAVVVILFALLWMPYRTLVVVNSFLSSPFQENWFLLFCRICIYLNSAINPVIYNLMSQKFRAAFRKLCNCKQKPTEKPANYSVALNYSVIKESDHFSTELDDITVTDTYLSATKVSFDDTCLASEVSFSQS
Progesterone receptor (Homo sapiens), sequence (P06401 whole entry, looked up): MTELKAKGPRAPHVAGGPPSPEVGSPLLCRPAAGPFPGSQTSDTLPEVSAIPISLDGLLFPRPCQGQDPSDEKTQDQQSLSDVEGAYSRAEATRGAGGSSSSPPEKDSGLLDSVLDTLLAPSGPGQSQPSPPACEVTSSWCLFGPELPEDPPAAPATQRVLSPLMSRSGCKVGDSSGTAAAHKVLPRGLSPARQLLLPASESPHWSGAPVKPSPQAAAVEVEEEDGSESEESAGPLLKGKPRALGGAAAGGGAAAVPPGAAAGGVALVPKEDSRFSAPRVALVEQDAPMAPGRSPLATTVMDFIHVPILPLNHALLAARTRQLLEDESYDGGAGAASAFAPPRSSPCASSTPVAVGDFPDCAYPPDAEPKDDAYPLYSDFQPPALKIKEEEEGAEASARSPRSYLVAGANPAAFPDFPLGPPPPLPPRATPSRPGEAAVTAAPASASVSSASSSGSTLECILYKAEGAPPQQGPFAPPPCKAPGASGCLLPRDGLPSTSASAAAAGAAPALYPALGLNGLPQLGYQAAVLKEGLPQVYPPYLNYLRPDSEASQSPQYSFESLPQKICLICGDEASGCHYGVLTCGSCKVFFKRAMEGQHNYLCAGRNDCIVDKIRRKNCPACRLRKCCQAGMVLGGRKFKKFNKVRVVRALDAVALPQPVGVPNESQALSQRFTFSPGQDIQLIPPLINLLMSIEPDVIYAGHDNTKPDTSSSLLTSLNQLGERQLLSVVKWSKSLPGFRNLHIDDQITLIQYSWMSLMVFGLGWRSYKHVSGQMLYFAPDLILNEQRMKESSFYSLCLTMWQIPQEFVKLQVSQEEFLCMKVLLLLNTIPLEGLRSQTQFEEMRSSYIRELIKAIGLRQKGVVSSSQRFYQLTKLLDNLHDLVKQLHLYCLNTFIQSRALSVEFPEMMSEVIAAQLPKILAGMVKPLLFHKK

SMILES | Potency [1] | Potency [2] | Potency [3] | Potency [4] | Potency [5] | Potency [6] | Potency [7] | Potency [8] | Potency [9] | outcome [10]
CN(C)C(=O)Nc1ccc(Cl)c(Cl)c1 | inactive | inactive | inactive | inactive | inactive | inactive | inactive | inactive | inactive | –
CCCCNC(=O)NS(=O)(=O)c1ccc(C)cc1 | inactive | inactive | inactive | inactive | inactive | inactive | inactive | inactive | inactive | inactive
O=CC(=O)c1ccccc1 | inactive | inactive | inactive | inactive | inactive | inactive | inactive | inactive | inactive | –
CNNCc1ccc(C(=O)NC(C)C)cc1 | inactive | inactive | inactive | inactive | inactive | inactive | inactive | inactive | inactive | –
Nc1ccc([N+](=O)[O-])cc1O | 27.3 µM (active) | – | – | – | – | – | inactive | – | – | inactive
CC/C(=C(\c1ccccc1)c1ccc(OCCN(C)C)cc1)c1ccccc1 | inactive and 61.6 µM (active) | inactive | – | – | – | – | 55.3 µM (active) and inactive | 12.1 µM (active) and inactive | 15.6 µM (active) and inactive | –
COc1ccc(C(Cl)=C(c2ccc(OC)cc2)c2ccc(OC)cc2)cc1 | inactive | inactive | 6.82 µM (active) and 5.45 µM (active) and 4.22 µM (active) | inactive | – | inactive | inactive | inactive | inactive | –
NC(CO)(CO)CO | inactive | inactive | inactive | inactive | inactive | inactive | inactive | inactive | inactive | –
CC(=O)CCC(=O)O | inactive | – | – | inactive | inactive | inactive | inactive | – | – | –
CCCCCCCCCCCC[N+](C)(C)Cc1ccccc1 | 67.3 µM (active) and 74.5 µM (active) and inactive | – | – | 29.7 µM (active) and 33.5 µM (active) | 8.47 µM (active) and 8.36 µM (active) and 10.6 µM (active) | 48 µM (active) and 33.6 µM (active) and 23.9 µM (active) | 48 µM (active) and 29.9 µM (active) | inactive | inactive | inactive
CN[C@H]1CC[C@@H](c2ccc(Cl)c(Cl)c2)c2ccccc21 | inactive | inactive | – | – | inactive | inactive | – | – | – | inactive
